# Measured values reported in the supplement of paper PMC8728848.
# About 410 targets per protein were measured; listed, in parts, are those with the strongest signals and a random draw of the rest.
# B1: HFR-3 (Triticum aestivum) (protein)
# chain: MKGLLLCALALAFAAVTTHAQLQSCPTRCGKQADGMECPNNLCCSKDGYCGLGVDYCSAGAGCQSGACYDNKICGAQANGTLCRNNHCCSSGGRCGYGREYCSNGCQGGPCWADLKCGHLDNGKLCPNNLCCSQYGYCGLGPEFCGTGCQNGACSTDKPCGNKANGAPCTNNYCCSQYGSCGLGKDYCGTGCQNGACN
# Experiments:
# Experiment in all cases: glycan array binding signal (z-score within array); higher = stronger binding
# Conditions in all cases: glycan notation: IUPAC condensed, linker removed
# GlcA(b1-3)GlcNAc = target: GlcA(b1-3)GlcNAc
# Outline: (§1)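 Arrays were curated from the Consortium for Functional Glycomics database, 3228 in total, and kept only where the protein sequence was available. Binding is expressed as a within-array Z-score. This score was averaged across arrays of the same protein sequence at different concentrations or buffers and across linkers, and negative values can be read as non-binding.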
# GlcA(b1-6)Gal = target: GlcA(b1-6)Gal
# Outline: as §1
# [1] = target: GlcNAc(a1-4)Gal(b1-4)GlcNAc(b1-3)Gal(b1-4)GlcNAc
# Outline: as §1
# [2] = target: GlcNAc(a1-6)Gal(b1-4)GlcNAc
# Outline: as §1
# [3] = target: GlcNAc(b1-3)Gal(b1-4)GlcNAc(b1-2)Man(a1-3)[GlcNAc(b1-3)Gal(b1-4)GlcNAc(b1-2)Man(a1-6)]Man(b1-4)GlcNAc(b1-4)GlcNAc
# Outline: as §1
# [4] = target: GlcNAc(b1-3)Gal(b1-4)GlcNAc(b1-3)Gal(b1-4)GlcNAc(b1-3)Gal(b1-4)GlcNAc(b1-2)[GlcNAc(b1-3)Gal(b1-4)GlcNAc(b1-3)Gal(b1-4)GlcNAc(b1-3)Gal(b1-4)GlcNAc(b1-6)]Man(a1-6)[GlcNAc(b1-3)Gal(b1-4)GlcNAc(b1-3)Gal(b1-4)GlcNAc(b1-3)Gal(b1-4)GlcNAc(b1-2)Man(a1-3)]Man(b1-4)GlcNAc(b1-4)[Fuc(a1-6)]GlcNAc
# Outline: as §1
# [5] = target: GlcNAc(b1-3)Gal(b1-4)GlcNAc(b1-3)Gal(b1-4)GlcNAc(b1-3)Gal(b1-4)GlcNAc(b1-3)Gal(b1-4)GlcNAc(b1-2)[GlcNAc(b1-3)Gal(b1-4)GlcNAc(b1-3)Gal(b1-4)GlcNAc(b1-3)Gal(b1-4)GlcNAc(b1-3)Gal(b1-4)GlcNAc(b1-6)]Man(a1-6)[GlcNAc(b1-3)Gal(b1-4)GlcNAc(b1-3)Gal(b1-4)GlcNAc(b1-3)Gal(b1-4)GlcNAc(b1-3)Gal(b1-4)GlcNAc(b1-2)Man(a1-3)]Man(b1-4)GlcNAc(b1-4)[Fuc(a1-6)]GlcNAc
# Outline: as §1
# [6] = target: GlcNAc(b1-3)Gal(b1-4)GlcNAc(b1-3)[GlcNAc(b1-3)Gal(b1-4)GlcNAc(b1-3)]GalNAc
# Outline: as §1
# [7] = target: GlcNAc(b1-3)Gal(b1-4)GlcNAc(b1-6)[GlcNAc(b1-3)]Gal(b1-4)GlcNAc
# Outline: as §1
# GlcNAc(b1-3)GalNAc = target: GlcNAc(b1-3)GalNAc
# Outline: as §1
# GlcNAc(b1-6)GalNAc = target: GlcNAc(b1-6)GalNAc
# Outline: as §1
# Kdn(a2-3)Gal(b1-3)GalNAc = target: Kdn(a2-3)Gal(b1-3)GalNAc
# Outline: as §1
# [8] = target: Man(a1-3)[Man(a1-6)]Man(a1-6)[Man(a1-3)]Man
# Outline: as §1
# [9] = target: Man(a1-3)[Man(a1-6)]Man(a1-6)[Man(a1-3)]Man(b1-4)GlcNAc(b1-4)GlcNAc
# Outline: as §1
# [10] = target: Man(a1-3)[Man(a1-6)]Man(b1-4)GlcNAc(b1-4)GlcNAc
# Outline: as §1
# Neu5Ac(a2-3)Gal = target: Neu5Ac(a2-3)Gal
# Outline: as §1
# [11] = target: Neu5Ac(a2-3)Gal(b1-4)GlcNAc(b1-3)Gal(b1-4)GlcNAc(b1-3)[Neu5Ac(a2-3)Gal(b1-4)GlcNAc(b1-3)Gal(b1-4)GlcNAc(b1-6)]GalNAc
# Outline: as §1
# [12] = target: Neu5Ac(a2-3)Gal(b1-4)GlcNAc(b1-3)Gal(b1-4)[Fuc(a1-3)]GlcNAc
# Outline: as §1
# [13] = target: Neu5Ac(a2-3)Gal(b1-4)[Fuc(a1-3)]GlcNAc(b1-3)GalNAc
# Outline: as §1
# [14] = target: Neu5Ac(a2-3)GalNAc(b1-4)GlcNAc
# Outline: as §1
# [15] = target: Neu5Ac(a2-6)Gal(b1-4)GlcNAc(b1-2)Man
# Outline: as §1
# [16] = target: Neu5Ac(a2-6)Gal(b1-4)GlcNAc(b1-2)Man(a1-6)[Gal(b1-4)GlcNAc(b1-2)Man(a1-3)]Man(b1-4)GlcNAc(b1-4)GlcNAc
# Outline: as §1
# [17] = target: Neu5Ac(a2-6)Gal(b1-4)GlcNAc(b1-2)Man(a1-6)[GlcNAc(b1-2)Man(a1-3)]Man(b1-4)GlcNAc(b1-4)GlcNAc
# Outline: as §1
# [18] = target: Neu5Ac(a2-6)Gal(b1-4)GlcNAc(b1-3)Gal(b1-4)GlcNAc(b1-2)Man(a1-3)[Neu5Ac(a2-6)Gal(b1-4)GlcNAc(b1-3)Gal(b1-4)GlcNAc(b1-2)Man(a1-6)]GalNAc
# Outline: as §1
# [19] = target: Neu5Ac(a2-6)Gal(b1-4)GlcNAc(b1-3)Gal(b1-4)GlcNAc(b1-3)[Neu5Ac(a2-6)Gal(b1-4)GlcNAc(b1-3)Gal(b1-4)GlcNAc(b1-6)]GalNAc
# Outline: as §1
# [20] = target: Neu5Ac(a2-6)Gal(b1-4)GlcNAc(b1-6)[Gal(b1-3)GlcNAc(b1-3)]Gal(b1-4)Glc
# Outline: as §1
# [21] = target: Neu5Gc(a2-3)Gal(b1-3)GlcNAc
# Outline: as §1
# [22] = target: Neu5Gc(a2-8)Neu5Gc(a2-3)Gal(b1-4)GlcNAc
# Outline: as §1
binder,measurement,setting,value
B1,glycan array binding signal (z-score),GlcA(b1-3)GlcNAc,0.799
same,glycan array binding signal (z-score),GlcA(b1-6)Gal,-0.641
same,glycan array binding signal (z-score),[1],0.598
same,glycan array binding signal (z-score),[2],-0.582
same,glycan array binding signal (z-score),[3],0.65
same,glycan array binding signal (z-score),[4],2.43
same,glycan array binding signal (z-score),[5],1.15
same,glycan array binding signal (z-score),[6],0.04
same,glycan array binding signal (z-score),[7],-1.09
same,glycan array binding signal (z-score),GlcNAc(b1-3)GalNAc,2.18
same,glycan array binding signal (z-score),GlcNAc(b1-6)GalNAc,-0.591
same,glycan array binding signal (z-score),Kdn(a2-3)Gal(b1-3)GalNAc,2.75
same,glycan array binding signal (z-score),[8],2.17
same,glycan array binding signal (z-score),[9],3.89
same,glycan array binding signal (z-score),[10],0.828
same,glycan array binding signal (z-score),Neu5Ac(a2-3)Gal,-0.367
same,glycan array binding signal (z-score),[11],0.555
same,glycan array binding signal (z-score),[12],-0.597
same,glycan array binding signal (z-score),[13],-0.052
same,glycan array binding signal (z-score),[14],1.18
same,glycan array binding signal (z-score),[15],0.755
same,glycan array binding signal (z-score),[16],-0.801
same,glycan array binding signal (z-score),[17],-0.077
same,glycan array binding signal (z-score),[18],0.189
same,glycan array binding signal (z-score),[19],0.943
same,glycan array binding signal (z-score),[20],-0.251
same,glycan array binding signal (z-score),[21],-0.969
same,glycan array binding signal (z-score),[22],-0.961
